Structures are written as SMILES. Results filed as inconclusive are left out. Where a call stands in place of a potency, no number is given. Active and inactive are the calls of the source. Calls come from the whole dose curve; as a rule, active = well fitted inhibition curve with a large enough effect; inconclusive = small, poorly fitted or top-dose-only effect; inactive = no such curve, though single readings can be large or run the other way.
Potency is the fitted concentration of half-maximal effect.

This experiment is described as follows: qHTS Screen of the MIPE 4.0 Collection Against Ewings Sarcoma (TC32) (AID 1259256). Note: nearly all actives have a fitted effect of over 45% in size. The conditions noted are these: TC32 Ewing sarcoma viability, CellTiter-Glo, 48 h; series mostly up to 45.8 µM. The source says: There is a large unmet medical need for treatments for Ewing sarcoma, a pediatric sarcoma. We sought to identify compounds that inhibited Ewing sarcoma cells in vitro with the goal to then test promising drugs in two drug combinations in vitro to look for synergistic drug combinations. Promising combinations would then proceed to additional validation, including in vivo testing.
Using the NCATS developed oncology compound library called the Mechanism of Interrogation Plate (MIPE), four Ewing sarcoma cell lines were evaluated (TC32, TC71, RDES, EW8). Compounds, in a 12-point titration series, were incubated with cells for 48 hours and the read out was cell viability (CellTiter-Glo from Promega). These initial experiments were used to select appropriate concentrations of each single agent for subsequent two-drug matrix combinations such that the concentrations in the matrices would span both activity and non-activity.
Cells, in the log phase of growth, were seeded in 5 uL of RPMI plus 5% FBS, […] L-glutamine, 100 U/ml penicillin and 100 ug/ml streptomycin into 1536-well solid-bottom white tissue culture treated Greiner Bio One Plates (789173-F) using a MultiDrop Combi (Thermofisher Scientific) dispenser and a small sterile cassette. One column was media alone to be used as a :"no cells" control. The plates were then covered with sterilized stainless steel gasketed lids from Kalypsys. After allowing cells to attach for 4 hours, 23 nL of test compound or control (negative control DMSO and positive control 9.2 uM Bortezomib-final) were added from a 1536-well polypropylene compound source plate to each well using a 1536 head pin tool from Kalypsys. Cells were then incubated for 48 hours at 37C, 95% relative humidity and 5% CO2. After 48 hours, plates were removed from the incubator and 3 uL of CellTiter-Glo (Promega) was added using an Aurora Flying Reagent Dispenser Bioraptor. Plates were incubated at room temperature for 10 minutes prior to reading the luminescence on the Viewlux (PerkinElmer). The relative luciferase units are used to calculate the percent activity using the activity of DMSO in the cells and no cells columns for normalization of no inhibition and full inhibition respectively.
As for `COc1ccccc1OCC(O)COC(N)=O` (stereo not given), the Potency result is “inactive”.

Take `CC1(C)[C@H](C(=O)O)N2C(=O)C[C@H]2S1(=O)=O`: the Potency entry is “inactive”.

Consider `COc1ncnc(NS(=O)(=O)c2ccc(N)cc2)c1OC`, for which the Potency entry was “inactive”.

In the case of `CO[C@@]12[C@H](COC(N)=O)C3=C(C(=O)C(C)=C(N)C3=O)N1C[C@@H]1N[C@@H]12`, the Potency was 0.0037 µM (active). With `CCC(=O)O[C@]1(C(=O)SCF)[C@H](C)C[C@H]2[C@@H]3C[C@H](F)C4=CC(=O)C=C[C@]4(C)[C@@]3(F)[C@@H](O)C[C@@]21C`, the Potency entry was “inactive”. The result for `CCOC(=O)c1ccc(C#Cc2ccc3c(c2)C(C)(C)CCS3)nc1` reads “inactive”; that for `CCN(CC)CC#CCOC(=O)C(O)(c1ccccc1)C1CCCCC1` (stereo not given), “inactive”; that for `Nc1nc(N)c2nc(CNc3ccc(C(=O)NC(CCC(=O)O)C(=O)O)cc3)cnc2n1` (stereo not given), 0.0332 µM (active). Take `COc1cnc(NS(=O)(=O)c2ccc(N)cc2)nc1`: the Potency result was “inactive”. The result for `CCOc1cc(N)c(Cl)cc1C(=O)NCC1CN(Cc2ccc(F)cc2)CCO1` (stereo not given) reads “inactive”; that for `Cn1nnc2c(C(N)=O)ncn2c1=O`, “inactive”; that for `Nc1nc(N)nc(-c2cc(Cl)ccc2Cl)n1`, “inactive”. Then `C[C@@H](CN1CC(=O)NC(=O)C1)N1CC(=O)NC(=O)C1`, with “inactive”; and `COc1cc2ncnc(Nc3cccc(Cl)c3)c2cc1OC`, with 16.6 µM (active). Then `CCC(C)(C)c1ccc(CC(C)CN2C[C@@H](C)O[C@@H](C)C2)cc1` (stereo not given in full), with “inactive”; and `CNS(=O)(=O)CCc1ccc2[nH]cc(C3CCN(C)CC3)c2c1`, with 1.48 µM (active); and `O=S(=O)(O)CCS`, with “inactive”. With `CC(N)C12CC3CC(CC(C3)C1)C2` (stereo not given), the Potency entry is “inactive”. The result for `CC(=O)[C@H]1CC[C@H]2[C@@H]3CC=C4C[C@@H](O)CC[C@]4(C)[C@H]3CC[C@]12C` reads “inactive”; that for `CC(C)(C)NC(=O)[C@H]1CC[C@H]2[C@@H]3CC[C@H]4NC(=O)C=C[C@]4(C)[C@H]3CC[C@]12C`, 3.72 µM (active); that for `COC(c1ccccc1)(c1ccccc1)[C@H](Oc1nc(C)cc(C)n1)C(=O)O`, “inactive”. Then `Cn1c(=O)c2c(ncn2CC(O)CO)n(C)c1=O` (stereo not given), with “inactive”; and `CNS(=O)(=O)Cc1ccc2[nH]cc(CCN(C)C)c2c1`, with “inactive”. As to `CCN[C@H]1C[C@H](C)S(=O)(=O)c2sc(S(N)(=O)=O)cc21`, the Potency entry was “inactive”.

Take `CN1CCCC(n2nc(Cc3ccc(Cl)cc3)c3ccccc3c2=O)CC1` (stereo not given): the Potency is 3.72 µM (active). The result for `Cc1ccc(S(=O)(=O)N[C@@H](Cc2ccccc2)C(=O)CCl)cc1` reads 14.8 µM (active); that for `CCOC(=O)[C@H](CCc1ccccc1)N[C@H]1CS[C@H](c2cccs2)CN(CC(=O)O)C1=O`, 4.18 µM (active). Then `CN(C)CCc1c[nH]c2ccc(C[C@H]3COC(=O)N3)cc12`, with “inactive”. Then `O=C(O)c1cccnc1`, with “inactive”.

Consider `Nc1[nH]c(=O)ncc1F`, for which the Potency was 13.2 µM (active).

Consider `O=C(O)C1CCCN(CCC=C(c2ccccc2)c2ccccc2)C1` (stereo not given), for which the Potency was 9.35 µM (active).

Take `CNC1CCCN(c2c(F)cc3c(=O)c(C(=O)O)cn(C4CC4)c3c2OC)C1` (stereo not given): the Potency was 20.9 µM (active).

Take `CS(=O)(=O)c1ccc([C@@H](O)[C@@H](CO)NC(=O)C(Cl)Cl)cc1`: the Potency was 18.7 µM (active). The result for `CCOCC(O)COc1ccc(NC(=O)CC[S+](C)C)cc1` (stereo not given) reads “inactive”; that for `CN(CCOc1ccc(CC2SC(=O)NC2=O)cc1)c1ccccn1` (stereo not given), “inactive”; that for `Nc1ccc(S(=O)(=O)Nc2ccccn2)cc1`, “inactive”. The result for `O[C@@H](CNC[C@H](O)[C@H]1CCc2cc(F)ccc2O1)[C@@H]1CCc2cc(F)ccc2O1` reads 23.5 µM (active). The result for `NC(=O)c1cccc(N)c1` reads “inactive”. For the compound `O=C(NCC1CN(c2ccc(N3CCOCC3=O)cc2)C(=O)O1)c1ccc(Cl)s1` (stereo not given), the Potency result was “inactive”. Then `O=C(O)c1cc(=O)[nH]c(=O)[nH]1`, with “inactive”.

For the origin of these results see PubChem BioAssay (NCATS).
